In PubChem BioAssay one finds z-score and composite z-score data, which are given here for 9 compounds.

Each structure is given as a SMILES string. The source made the active and inactive calls. Unless noted, no rule for the calls is given here.

The nature of assay [1]: A549 cell viability effects, profiling panel, calcein-AM fluorescence, 48 h, basal (AID 1162). Also: test concentration not given here. The note with it: higher = more signal.
A short description of assay [2]: adipocyte viability effects, profiling panel, cell-based, 3T3-L1 adipocytes, calcein-AM fluorescence, 48 h, basal (AID 1163). Also: test concentration not given here. The note with it: 3T3-L1 adipocytes viability, higher = more signal.
Assay [3] in a line: HepG2 cell viability effects, profiling panel, calcein-AM fluorescence, 48 h, basal (AID 1164). Also: test concentration not given here. The conditions noted are these: higher = more signal.
Assay [4] in a line: MM1S cell viability effects, profiling panel, calcein-AM fluorescence, 48 h, basal (AID 1165).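 Also: viability of MM1S multiple myeloma cells under basal unstimulated conditions; test concentration not given here.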 The conditions noted are these: higher = more signal.
Assay [5] in a line: basal RPMI8226 viability, no added stimulus, profiling panel, cell-based, calcein-AM fluorescence, 48 h, PK04 Diversity Set (AID 1166).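 Also: cells grown under basal conditions without added stimulus; test concentration not given here.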 The conditions noted are these: RPMI8226 myeloma viability, higher = more signal.
The nature of assay [6]: basal HepG2 mitochondrial membrane potential changes, profiling panel, cell-based, JC-1 fluorescence, 24 h, 100 nL compound (AID 1167). Also: test concentration not given here. The conditions noted are these: higher = more signal.
Assay [7] is described as follows: basal 3T3-L1 adipocyte mitochondrial potential changes, profiling panel, cell-based, JC-1 fluorescence, 3T3-L1 adipocytes, 24 h, 100 nL compound (AID 1168). Also: test concentration not given here. The note with it: JC-1 mitochondrial fluorescence, higher = more signal, called active from +8 up or from −8 down.
Assay [8] in a line: basal RPMI8226 mitochondrial membrane potential changes, profiling panel, cell-based, JC-1 fluorescence, 24 h, 100 nL compound (AID 1169). Also: test concentration not given here. The conditions noted are these: RPMI8226 myeloma, JC-1 mitochondrial potential fluorescence, higher = more signal.
A short description of assay [9]: basal MM1S mitochondrial membrane potential changes, profiling panel, cell-based, JC-1 fluorescence, 24 h, 100 nL compound (AID 1170). Also: test concentration not given here. The note with it: higher = more signal.
The nature of assay [10]: A549 lung cancer cell viability effects, profiling panel, resazurin fluorescence, 24 h, PK04 Diversity Set (AID 1171). Also: test concentration not given here. The note with it: higher = more signal, called active from +8 up or from −8 down.
Assay [11] can be described thus: HepG2 liver cancer cell viability effects, profiling panel, resazurin fluorescence, 24 h, PK04 Diversity Set (AID 1172). Also: test concentration not given here. The conditions noted are these: higher = more signal.
Assay [12] is described as follows: basal S. cerevisiae growth modulation, no modifier, primary screen, OD600, strain BY4716, 24 h, basal condition (AID 1173). The conditions noted are these: OD600, 24 h, higher = more signal, called active from +8 up or from −8 down.
Assay [13] is described as follows: MM1S myeloma cell viability, profiling panel, resazurin fluorescence, basal, 24 h, PK04 Diversity Set (AID 1174).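 Also: MM1S multiple myeloma cell line; test concentration not given here.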 The conditions noted are these: higher = more signal, called active from +8 up or from −8 down. (The colour change of resazurin is a common sign of viable cells or microbes.)
Assay [14] addresses Dihydroorotate dehydrogenase (quinone), mitochondrial (Plasmodium falciparum (isolate 3D7)) (UniProt Q08210). Description: PfDHODH enzyme inhibitors, primary screen, biochemical, C-terminal His tag, absorbance 600 nm (AID 1175).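 Also: recombinant parasite enzyme with a five histidine tag at its C terminus; test concentration not given here.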 The note with it: DCIP absorbance 600 nm, higher = more signal, called active from +8 up or from −8 down.
The nature of assay [15]: P. aeruginosa biofilm formation inhibitors, primary screen, strain PAO1, LB-PBS medium, absorbance 600 nm (AID 1176). Also: test concentration not given here. The note with it: P. aeruginosa PAO1 growth/biofilm, A600, 12 h; higher = more signal.
Assay [16] in a line: S. cerevisiae RM11-1a growth modifiers, primary screen, strain RM11-1a, OD600, basal, 24 h (AID 1177).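 Also: cultures grown under basal conditions with no added stressor; test concentration not given here.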 The conditions noted are these: OD600, 24 h, higher = more signal, called active from +8 up or from −8 down.
Assay [17] is described as follows: E. coli acrAB mutant growth effects, primary screen, E. coli filamentation inducers, strain DRC39, OD650, 24 h (AID 1178).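 Also: growth measured as culture turbidity by optical density at 650 nm; test concentration not given here.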 The note with it: higher = more signal, called active from +8 up or from −8 down.
The nature of assay [18]: E. coli acrAB mutant growth effects, primary screen, E. coli filamentation inducers, strain DRC39, OD650, 48 h (AID 1179).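 Also: screen aims at cell division blockers that make cells filament.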 The note with it: E. coli DRC39 delta-acrAB growth, higher = more signal, called active from +8 up or from −8 down.
The nature of assay [19]: RPMI8226 myeloma cell viability, profiling panel, resazurin fluorescence, basal, 24 h, PK04 Diversity Set (AID 1180).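 Also: RPMI8826 multiple myeloma cell line at 5000 cells per well; test concentration not given here.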 The conditions noted are these: higher = more signal.
Assay [20] has as its target E3 ubiquitin-protein ligase XIAP (Homo sapiens) (UniProt P98170). Description: XIAP binders, primary screen, biophysical, small-molecule microarray, fluorescence 635 nm (AID 1181).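 Also: score merges 667 nm emission and signal to noise over triplicate slides.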 The conditions noted are these: small-molecule microarray binding, higher = more signal.

E3 ubiquitin-protein ligase XIAP (Homo sapiens), sequence (P98170 whole entry, looked up): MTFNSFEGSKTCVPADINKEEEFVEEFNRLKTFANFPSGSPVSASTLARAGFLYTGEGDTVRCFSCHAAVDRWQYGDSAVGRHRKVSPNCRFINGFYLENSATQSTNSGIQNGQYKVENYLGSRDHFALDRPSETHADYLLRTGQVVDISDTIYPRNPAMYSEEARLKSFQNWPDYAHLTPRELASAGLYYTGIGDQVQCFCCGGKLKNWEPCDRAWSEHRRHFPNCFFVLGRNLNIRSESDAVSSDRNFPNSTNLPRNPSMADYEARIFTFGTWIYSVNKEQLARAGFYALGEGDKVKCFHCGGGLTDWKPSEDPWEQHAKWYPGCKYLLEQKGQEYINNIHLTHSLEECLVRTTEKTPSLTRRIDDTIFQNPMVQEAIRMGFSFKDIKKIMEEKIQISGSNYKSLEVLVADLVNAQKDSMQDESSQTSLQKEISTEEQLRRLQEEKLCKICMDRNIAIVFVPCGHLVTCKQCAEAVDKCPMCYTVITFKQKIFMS
Dihydroorotate dehydrogenase (quinone), mitochondrial (Plasmodium falciparum (isolate 3D7)), sequence (Q08210 whole entry, looked up): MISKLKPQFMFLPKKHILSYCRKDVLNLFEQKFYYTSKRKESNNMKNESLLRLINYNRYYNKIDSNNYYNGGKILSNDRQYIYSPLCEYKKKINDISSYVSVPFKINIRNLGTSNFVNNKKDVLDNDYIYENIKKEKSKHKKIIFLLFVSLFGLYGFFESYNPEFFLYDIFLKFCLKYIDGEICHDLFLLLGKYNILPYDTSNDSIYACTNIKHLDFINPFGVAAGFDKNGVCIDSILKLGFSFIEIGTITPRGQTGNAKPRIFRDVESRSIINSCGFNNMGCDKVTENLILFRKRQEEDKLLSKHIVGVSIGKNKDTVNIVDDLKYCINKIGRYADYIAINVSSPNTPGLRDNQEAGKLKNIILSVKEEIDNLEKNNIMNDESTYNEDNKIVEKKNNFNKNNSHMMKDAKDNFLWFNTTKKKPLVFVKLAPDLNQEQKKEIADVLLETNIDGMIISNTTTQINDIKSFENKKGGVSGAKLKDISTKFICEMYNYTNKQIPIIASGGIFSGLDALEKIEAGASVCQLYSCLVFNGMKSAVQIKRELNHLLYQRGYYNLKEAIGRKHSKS

As for `COc1cc(CO)cc(I)c1O[C@H]1C=C(C(=O)NCCO)C[C@@H](N(CC2CCCCC2)C(=O)c2ccc(C(F)(F)F)cc2)[C@@H]1O`, the z-score in [1] is 0.608; in assay [2], -0.535; in assay [3], 1.42; in assay [4] it was 0.639; in [5], -0.189; in assay [6], 0.214. Moreover, the z-score in assay [7] is -0.0651 (inactive); in assay [8] it was -1.09; in assay [9] it was -0.337; in [10], 0.126 (inactive); in [11], 0.445; in [12], -1.02 (inactive). The z-score in [13] is -0.327 (inactive); in [15], 0.425 (inactive); in [16], 0.183 (inactive); in [17], 0.342 (inactive); in assay [18] it was 0.212 (inactive); in [19], 0.508. Besides, the composite z-score in assay [14] is 0.345 (inactive); in assay [20], 0.0859.
As to `COc1ccccc1CN1C(=O)c2ccccc2[C@](Cc2ccccc2I)(C(=O)NC(C)C)[C@@H]1c1ccc(CO)cc1`, the z-score was 0.312 in assay [1]; 0.771 in assay [2]; -0.185 in assay [3]; -1.38 in [4]; -2.99 in assay [5]; 1.63 in [6]. For the same compound, the z-score was -0.0467 (inactive) in assay [7]; -0.507 in assay [8]; -1.82 in assay [9]; -0.306 (inactive) in assay [10]; 0.985 in assay [11]; -0.601 (inactive) in [12]. In addition, the z-score in [13] is -0.577 (inactive); in assay [15], -0.379 (inactive); in assay [16], 0.862 (inactive); in assay [17], 1.05 (inactive); in assay [18] it was 1.01 (inactive); in assay [19], -0.305. The values for the composite z-score in assay [14] and in assay [20] were -2.47 (inactive) and -0.253, respectively.
In the case of `NCCCCCNC(=O)[C@@H]1C[C@@H]2C(=O)N[C@@H](CCCCN)C(=O)N2[C@@H]1c1cccc(OCCO)c1`, the z-score in assay [1] was 0.338; in assay [2], 0.337; in [3], 0.68; in assay [4] it was 0.89; in [5] it was 0.269; in [6], 0.0184. In addition, the z-score was 1.37 (inactive) in assay [7]; -0.698 in assay [8]; -0.362 in assay [9]; 0.714 (inactive) in assay [10]; 1.03 in assay [11]; 0.198 (inactive) in [12]. The z-score was 1.11 (inactive) in assay [13]; -0.105 (inactive) in [15]; -0.0041 (inactive) in assay [16]; 0.928 (inactive) in assay [17]; 1.22 (inactive) in assay [18]; 1 in assay [19]. Moreover, the composite z-score in assay [14] is -0.308 (inactive); in assay [20] it was -0.399.
Turning to `CC(C)CNC(=O)[C@@]1(c2ccc([N+](=O)[O-])cc2)CC(=O)N(C2CCCCC2)[C@@H]1c1ccc(CO)cc1I`, the z-score in [1] was 0.304; in assay [2], 0.13; in assay [3], -0.108; in assay [4], -2; in [5], -0.317; in assay [6], 1.15. Further, the z-score in [7] was -0.472 (inactive); in assay [8] it was -0.296; in assay [9], 0.0603; in assay [10], 1.02 (inactive); in assay [11], 0.201; in [12] it was -0.871 (inactive). Moreover, the z-score is -0.0126 (inactive) in assay [13]; 0.304 (inactive) in [15]; -0.294 (inactive) in [16]; 0.175 (inactive) in assay [17]; -0.683 (inactive) in assay [18]; 0.447 in assay [19]. For the same compound, the values for the composite z-score in assay [14] and in assay [20] were 0.797 (inactive) and 0.169, respectively.
Turning to `CN(C)CCCCNC(=O)[C@H]1C[C@H]2C(=O)N3CCC[C@H]3C(=O)N2[C@H]1c1ccc(O)cc1`, the z-score in assay [1] is -0.448; in [2] it was 0.862; in assay [3] it was -0.55; in assay [4], 0.26; in assay [5] it was 0.293; in assay [6], -0.835. The z-score in assay [7] was -0.104 (inactive); in assay [8], 0.613; in assay [9], -0.927; in [10] it was 0.228 (inactive); in [11] it was 0.769; in assay [12], -0.659 (inactive). The z-score in assay [13] was 0.949 (inactive); in assay [15] it was 1.99 (inactive); in assay [16] it was -0.35 (inactive); in assay [17], -0.476 (inactive); in [18] it was -0.565 (inactive); in assay [19] it was -0.536. Moreover, the composite z-score in assay [14] was -0.884 (inactive); in assay [20], -0.192.
On to `COCC(=C=CC[C@H](O)c1cccc(OCCO)c1)C[C@H](O)c1ccccn1`, for which the z-score in assay [1] was 1.39; in assay [2], 0.101; in assay [3] it was 1.25; in [4], 0.0467; in [5], 0.461; in [6] it was 0.843. Moreover, the z-score in assay [7] is 1.49 (inactive); in assay [8], 0.237; in [9] it was -0.664; in [10], 1.22 (inactive); in [11], 1.51; in assay [12] it was 1.65 (inactive). Also, the z-score in [13] was 0.959 (inactive); in assay [15] it was 0.437 (inactive); in assay [16], 1.07 (inactive); in assay [17] it was 1.38 (inactive); in [18], 1.23 (inactive); in [19], 1.66. Moreover, the composite z-score was -0.672 (inactive) in [14] and -0.0453 in [20].
`COc1cc(CO)cc(I)c1O[C@H]1C=C(C(=O)NCCO)C[C@@H](N(Cc2ccc(F)cc2)C(=O)C2CCCO2)[C@@H]1O` (stereo not given in full): the z-score is 0.656 in assay [1]; 0.284 in [2]; 0.364 in assay [3]; 0.87 in assay [4]; 0.577 in assay [5]; 1.04 in assay [6]. Also, the z-score in assay [7] was 0.195 (inactive); in assay [8] it was -0.899; in assay [9], 0.578; in assay [10] it was -0.409 (inactive); in assay [11], 0.266; in [12], -1.96 (inactive). The z-score was 0.695 (inactive) in assay [13]; 0.507 (inactive) in assay [15]; -0.254 (inactive) in [16]; 2.94 (inactive) in [17]; 2.03 (inactive) in assay [18]; 0.562 in assay [19]. The composite z-score in [14] is -0.737 (inactive); in assay [20] it was -0.165.
As to `C=CC[C@H](OC(=O)Nc1ccc(OC)cc1)c1ccc(O)c2ccccc12`, the z-score in [1] was -1.39; in assay [2], -1.07; in assay [3] it was -3.1; in assay [4], -2.8; in assay [5], -4.26; in assay [6], -2.68. Besides, the z-score in assay [7] was -1.05 (inactive); in [8], -1.02; in assay [9] it was -2.15; in [10], -0.745 (inactive); in [11], -0.878; in [12], -16.7 (active). For the same compound, the z-score is -6.07 (inactive) in assay [13]; 1.82 (inactive) in assay [15]; -20 (active) in [16]; 0.852 (inactive) in [17]; 0.148 (inactive) in assay [18]; -4.15 in assay [19]. For the same compound, the composite z-score was -7.13 (inactive) in [14] and -0.0872 in assay [20].
Regarding `O=C1OCC=C[C@H]2OC34C=CCN(c5ccc(Cl)cc5)C(=O)[C@H]3N(CCCCCO)C(=O)[C@@H]4[C@@H]12` (stereo not given in full), the z-score in [1] was -0.746; in [2] it was 0.699; in [3], -0.231; in [4], 0.733; in assay [5], 0.707; in [6], -0.26. In addition, the z-score was 0.37 (inactive) in [7]; 0.536 in [8]; 1.35 in assay [9]; -0.283 (inactive) in assay [10]; -0.46 in [11]; -1.1 (inactive) in assay [12]. For the same compound, the z-score in [13] is -0.338 (inactive); in [15], -0.0963 (inactive); in [16], 0.119 (inactive); in [17], 0.602 (inactive); in [18], 0.182 (inactive); in assay [19] it was 0.0508. Moreover, the composite z-score is 0.193 (inactive) in [14] and 0.287 in [20].
